# Laboratory results published in the supplement of paper PMC11628255, “Interference of metal ions on the bioluminescent signal of firefly, Renilla, and NanoLuc luciferases in high-throughput screening assays” (Frontiers in Chemistry, 2024).
# ± gives the standard deviation of the averaged measurements.
# Columns and labels:
# [1] = tested on: NanoLuc luciferase (NLuc); assay: residual bioluminescent signal relative to negative (DMSO) control; higher = less interference (more residual luciferase signal)
# Outline: (§1)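 In triplicate wells of 384-well plates, each metal salt (0.01, 1 and 5 mM final, prepared in water) was pre-incubated with purified firefly, NanoLuc or Renilla luciferase for 10 min at room temperature in either screening or HEPES buffer. Readings of luminescence were taken 10 min after the substrate went in. The residual signal for a well is its luminescence relative to the mean of vehicle-only wells on the same plate, as a percentage.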
# [2] = tested on: Renilla luciferase (RLuc); assay: as above
# Outline: as §1
# [3] = metal salt concentration 0.01 mM, HEPES conditions (100 mM HEPES, 0.1% BSA, pH 7.5)
# [4] = metal salt concentration 0.01 mM, screening conditions (PBS, 0.1% BSA, pH 7.4)
# [5] = metal salt concentration 1 mM, HEPES conditions (100 mM HEPES, 0.1% BSA, pH 7.5)
# [6] = metal salt concentration 1 mM, screening conditions (PBS, 0.1% BSA, pH 7.4)
# [7] = metal salt concentration 5 mM, HEPES conditions (100 mM HEPES, 0.1% BSA, pH 7.5)
# [8] = metal salt concentration 5 mM, screening conditions (PBS, 0.1% BSA, pH 7.4)
# [9] = metal salt concentration 0.01 mM, HEPES conditions (100 mM HEPES, 0.05% BSA, 0.3 M sodium ascorbate, pH 7.5)
# [10] = metal salt concentration 0.01 mM, screening conditions (50 mM Tris-HCl, […] KH2PO4, […] NaCl, 0.25 mM EDTA, 0.1% BSA, 0.3 M sodium ascorbate, pH 7.4)
# [11] = metal salt concentration 1 mM, HEPES conditions (100 mM HEPES, 0.05% BSA, 0.3 M sodium ascorbate, pH 7.5)
# [12] = metal salt concentration 1 mM, screening conditions (50 mM Tris-HCl, […] KH2PO4, […] NaCl, 0.25 mM EDTA, 0.1% BSA, 0.3 M sodium ascorbate, pH 7.4)
# [13] = metal salt concentration 5 mM, HEPES conditions (100 mM HEPES, 0.05% BSA, 0.3 M sodium ascorbate, pH 7.5)
# [14] = metal salt concentration 5 mM, screening conditions (50 mM Tris-HCl, […] KH2PO4, […] NaCl, 0.25 mM EDTA, 0.1% BSA, 0.3 M sodium ascorbate, pH 7.4)
SMILES,"residual bioluminescent signal [1, 3] [%]","residual bioluminescent signal [1, 4] [%]","residual bioluminescent signal [1, 5] [%]","residual bioluminescent signal [1, 6] [%]","residual bioluminescent signal [1, 7] [%]","residual bioluminescent signal [1, 8] [%]","residual bioluminescent signal [2, 9] [%]","residual bioluminescent signal [2, 10] [%]","residual bioluminescent signal [2, 11] [%]","residual bioluminescent signal [2, 12] [%]","residual bioluminescent signal [2, 13] [%]","residual bioluminescent signal [2, 14] [%]"
O=[N+]([O-])[O-].O=[N+]([O-])[O-].[Zn+2] [zinc nitrate],93.6 ± 0.95,93 ± 6.4,30.5 ± 4.9,32.8 ± 4.5,16.1 ± 1.8,9.03 ± 2.6,86 ± 1.9,96.8 ± 8.7,11.8 ± 2.2,85.7 ± 3.5,1.13 ± 0.12,14.9 ± 12
O=[N+]([O-])[O-].O=[N+]([O-])[O-].[Ca+2] [calcium nitrate],,,,,,,83 ± 5.8,79.9 ± 9.1,92.3 ± 4.3,86.7 ± 4.6,106 ± 6.2,19.5 ± 7.2
O=[N+]([O-])[O-].O=[N+]([O-])[O-].O=[N+]([O-])[O-].[Al+3] [aluminium nitrate],95.9 ± 2.5,100 ± 2.5,68.7 ± 3.2,89.9 ± 5.7,107 ± 1.8,103 ± 4.9,85.7 ± 7.3,91.1 ± 1,7.39 ± 0.84,90.2 ± 1.4,103 ± 2.5,94.2 ± 6.2
O=[N+]([O-])[O-].[K+] [potassium nitrate],95.2 ± 2.4,104 ± 1.6,90.9 ± 1.1,94.9 ± 3.4,101 ± 2,101 ± 4.7,110 ± 7.7,101 ± 7.9,104 ± 1.4,108 ± 11,109 ± 5.3,102 ± 3.8
O=[N+]([O-])[O-].O=[N+]([O-])[O-].[Ni+2] [nickel(II) nitrate],,,,,,,82.5 ± 12,99.08 ± 0.95,57.9 ± 4.5,79.3 ± 3.2,22.4 ± 2.8,52.7 ± 11
O=[N+]([O-])[O-].[Na+] [sodium nitrate],,,,,,,93.9 ± 5.2,101 ± 3.4,96.7 ± 2.8,97.6 ± 5.2,109 ± 7.3,107 ± 2.8
O=[N+]([O-])[O-].O=[N+]([O-])[O-].[Pb+2] [lead(II) nitrate],,,,,,,102 ± 1.7,112 ± 8.2,42.9 ± 4.4,69.9 ± 14,30.2 ± 3.3,5.96 ± 0.97
O=[N+]([O-])[O-].O=[N+]([O-])[O-].[Cu+2] [copper(II) nitrate],,,,,,,99.3 ± 10,104 ± 6.5,0.774 ± 0.61,0.583 ± 0.34,0.774 ± 0.24,0.897 ± 0.62
O=[N+]([O-])[O-].O=[N+]([O-])[O-].[Cd+2] [cadmium nitrate],,,,,,,100 ± 15,102 ± 9.5,11.8 ± 0.97,45.6 ± 6.1,1.41 ± 0.32,12.2 ± 3.1
O=[N+]([O-])[O-].[Li+] [lithium nitrate],93.22 ± 0.49,96.7 ± 1,97 ± 3.4,95.4 ± 4.8,102 ± 3.7,97.1 ± 3.3,88.6 ± 6.9,87.4 ± 5.8,94.2 ± 14,86.8 ± 1.4,97.7 ± 6.4,88.5 ± 5.5
O=[N+]([O-])[O-].O=[N+]([O-])[O-].O=[N+]([O-])[O-].[Ga+3] [gallium(III) nitrate],,,,,,,105 ± 12,98.9 ± 6,10.6 ± 0.8,112 ± 11,3.03 ± 1.8,1.92 ± 1.4
[Cl][Sn][Cl] [tin(II) chloride],95.8 ± 2.9,97 ± 5.1,90.1 ± 5,84.2 ± 6.6,87.3 ± 5,0.413 ± 0.39,103 ± 4.7,96.3 ± 7.4,103 ± 11,95.3 ± 12,92.9 ± 2.4,11.3 ± 2.3
